TMEM16A act – mouse TMEM16A channel activation, primary screen; HEK293 TMEM16A/YFP-H148Q/I152L, iodide quench fluorescence; stronger effect = lower value; B-score at 10 µM; 340,000 tested, 0.3% active; AID 623877;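 active = fluorescence-ratio B-score plate-corrected deviation score at least 3 library SD below zero, with starting fluorescence score within 5 deviations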;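 also: channel opened by trigger with iodide after compound preincubation; score built on the fluorescence ratio of max minus min over baseline; more negative score means more quench and so TMEM16A activation or potentiation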
TMEM16A inh – blocks the mouse calcium-activated chloride channel TMEM16A; HEK293 TMEM16A/YFP iodide influx fluorescence, ionomycin; normalized B-score (activity score, 25-100; higher = stronger inhibition) at 10 µM; 310,000 tested, 1.2% active; AID 588511;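 active = ratio plate-corrected score three or more library SD toward inhibition, starting fluorescence score within five deviations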;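 also: score derived from kinetic fluorescence span divided by baseline fluorescence per well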
CHT block – human CHT choline transport inhibition; Q9GZV3; B-score at 10 µM; AID 488975; 310,000 tested, 0.86% active; CHT-expressing cells, membrane potential dye, choline response; stronger effect = lower value;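 active = B-score over 3 SD under the library average, and starting fluorescence ratio not unusually high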;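 also: choline stimulus applied at its EC90 after an EC20 pre-addition; B-score computed on integrated fluorescence ratio after choline addition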
Target sequence (Q9GZV3 whole entry, looked up): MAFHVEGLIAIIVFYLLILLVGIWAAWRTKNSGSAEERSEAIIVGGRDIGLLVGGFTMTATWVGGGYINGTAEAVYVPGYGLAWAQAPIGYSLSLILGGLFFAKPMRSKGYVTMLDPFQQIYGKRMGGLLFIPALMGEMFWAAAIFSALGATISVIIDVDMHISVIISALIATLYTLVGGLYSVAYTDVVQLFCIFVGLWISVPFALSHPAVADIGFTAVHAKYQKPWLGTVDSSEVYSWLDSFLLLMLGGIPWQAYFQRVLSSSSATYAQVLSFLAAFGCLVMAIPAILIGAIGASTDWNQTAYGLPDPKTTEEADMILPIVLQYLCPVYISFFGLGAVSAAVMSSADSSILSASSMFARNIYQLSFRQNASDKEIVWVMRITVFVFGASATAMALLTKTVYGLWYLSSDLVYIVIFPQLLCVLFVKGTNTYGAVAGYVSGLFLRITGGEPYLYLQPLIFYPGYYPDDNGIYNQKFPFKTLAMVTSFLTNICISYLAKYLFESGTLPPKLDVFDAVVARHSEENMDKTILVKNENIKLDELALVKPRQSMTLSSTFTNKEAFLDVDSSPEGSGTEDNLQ
Rce1 inh – yeast Ras-converting enzyme inhibition | Q03530 | yeast membranes, quenched prenylated peptide cleavage fluorescence | calls only | 290,000 tested, 0.27% active | AID 2563;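 active = fall in fluorescence gain of 50% or more versus controls, with final raw signal at or below 3038400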
Kir21 block – Kir2.1 (mouse) channel inhibition; HEK293-Kir2.1, FluxOR thallium flux fluorescence; stronger effect = lower value; B-score at 10 µM; 310,000 tested, 0.85% active; AID 1672;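 active = fluorescence ratio B-score at or below minus 3 SD of library scores, with starting-brightness B-score within 2 SD, cut at about -4.2 in these data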;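 also: channel flux triggered by added potassium and thallium sulfate stimulus; B-score of peak minus minimum fluorescence over baseline after thallium stimulus; more negative B-score means stronger Kir2.1 block with less thallium influx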
CHT allo act – human CHT allosteric activation; Q9GZV3; AID 488977; B-score at 10 µM; 310,000 tested, 0.49% active; CHT-expressing cells, membrane potential dye, choline EC20; stronger effect = higher value; LV-AA mutant CHT in HEK293 cells;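 active = initial fluorescence not abnormally high and integrated response B-score, plate-corrected, over 3 SD above library mean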
CHT activ conf – human CHT activation, confirmatory screen; CHT-expressing cells, membrane potential dye fluorescence (FDSS); % of choline EC20–EC90 response window; HEK293 expressing CHT LV-AA mutant; choline added at its EC20; 2,500 tested, 91% active; shares compounds with CHT allo act; activation, % at 10 µM; AID 504833;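 active = primary screen active, with duplicate mean activation above negative control mean plus 3 SD, cut at about 11% in these data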
HEK293 MP dye – CHT activator counter-screen hit in parental HEK293 cells | shares compounds with CHT allo act | membrane potential dye fluorescence (FDSS); measured after EC20 choline addition | ratio readout change at 10 µM, hits read low | 2,500 tested, 62% active | AID 623908;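 active = duplicate-averaged ratio beyond 3 SD from buffer wells, up or down, though filed actives are nearly all decreases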
A number is an active result; – = inactive; · = no result given; ! = a repeat was not active. Hits are enriched below; roughly 3.2% of the tested compounds scored in any of these assays.

SMILES	TMEM16A act	TMEM16A inh	CHT block	Rce1 inh	Kir21 block	CHT allo act	CHT activ conf	HEK293 MP dye
O=C(CSc1ccccc1)N1CCCC(N2CCN(c3ccccc3)CC2)C1 (configuration not stated)	–	–	–	–	–	–	·	·
Brc1c(-c2ccc3c(c2)OCO3)nc2ncccn12	–	–	–	–	–	6.26	44.6	-45.9
Cc1cc(C[n+]2cc(Br)ccc2N)c2ncccc2c1	–	–	–	–	–	8.5	49	-44
CCn1c(SCC(=O)N=Nc2c(O)[nH]c3ccccc23)nnc1-c1ccc(C(C)(C)C)cc1	·	–	–	–	–	–	·	·
CCOc1cc2c(C#N)c(N3CCNCC3)nc(N)c2c(N)n1	–	–	–	–	–	6.47	44.8	-52.6
O=c1c2ccccc2nc(SCCN2CCCCC2)n1CCc1ccccc1	–	–	–	–	–	7.8	–	-27
Cn1c(=O)n(C)c2cc([N+](=O)[O-])c(N3CCN(C(=O)c4cccc(F)c4)CC3)cc21	–	–	–	–	–	–	26	-39
CC(C)CNC(=O)[C@H](Cc1ccccc1)NC(=O)c1cccs1	–	–	–	–	–	–	·	·
O=C(NCCCNc1ccc(C(F)(F)F)cc1[N+](=O)[O-])c1cc(F)c(F)cc1Cl	–	–	–	–	–	–	·	·
Cc1ccc(Cl)cc1N1CCN(C(=O)CN(c2ccccc2)S(=O)(=O)N(C)C)CC1	–	–	–	–	–	–	·	·
CCOc1cccc(C(=O)NC2CCCCC2)c1	–	–	–	–	–	–	·	·
O=C(CNC(=O)c1ccc2c(c1)S(=O)(=O)N=C1CCCCCN12)Nc1ccc(F)c(F)c1	–	–	–	–	–	–	·	·
CN(C)c1nc(N)c(C(=O)N=C(N)N)nc1Cl	–	–	–	–	–	8.7	56	-39
NS(=O)(=O)c1ccc(NC(=O)c2ccc(S(=O)(=O)N3CCc4ccccc43)cc2)cc1	–	–	–	–	–	–	·	·
CCOc1cc(N2CCOCC2)c(OCC)cc1NC(=O)c1ccc(OC(C)C)cc1	–	–	–	–	–	–	·	·
Cc1ccc2c(c1)c(-c1ccccc1)nc1nncn12	–	–	–	–	–	–	38	-32
Cc1ccc(-c2nc3ncccn3c2NC2CCCCC2)o1	–	–	–	–	–	–	36	–
O=C(Nc1ccsc1C(=O)O)c1ccc(Cl)cc1	–	–	–	–	–	–	·	·
OCCNc1c2ccccc2nc2ccccc12	–	–	–	–	–	6.32	40.3	-47.2
Cc1ccc2c(c1)N(CC(=O)OCC(=O)NCc1ccccc1)C(=O)CO2	–	–	–	–	–	–	·	·
CCN1CCN(c2nc3ccccn3c(=O)c2C=O)CC1	–	–	–	–	–	–	57	-51
O=C1CC(NNc2ccccc2)C(=O)N1c1ccc(N2CCCCC2)cc1 (configuration not stated)	–	·	·	·	·	·	·	·
COc1ccc(NC(=O)CSc2nc3ccccc3c(=O)n2CCCN2CCCCC2)c(OC)c1	–	–	–	–	-6.1	12	73	-39
O=C(c1cccc(Cl)c1)N1CCC(=O)N(C(COCc2ccccc2)Cc2ccccc2)CC1 (configuration not stated)	–	–	–	–	–	6.3	29	–
COc1cccc2c(=O)c3c(cnn3C)n(C)c12	–	–	–	–	–	10	51	-55
COc1cc(Cn2ccnc2)c(OC)cc1Cn1ccnc1	–	–	–	–	–	13	81	-83
CCc1cccc(C)c1N1C(=O)CC(C)(C)CC1=O	–	–	–	–	–	–	·	·
COCCn1c(Cc2ccccc2)nnc1SCc1ccc([N+](=O)[O-])cc1	–	–	–	–	–	–	20.7	–
CSc1nc(SCC(=O)NCC2CCCO2)c2c3c(sc2n1)CN(C)CC3 (configuration not stated)	–	–	–	–	–	6.52	36.3	-50.4
CCOC(=O)c1c(CN2CCOCC2)n(C)c2cc(Br)c(O)c(CN(C)C)c12	–	–	–	–	–	7.4!	45	-33

High-throughput results deposited in PubChem by several laboratories.
